Compound activity (PubChem)
This is a sample that favours compounds with a hit; in the whole collection about 4% have one here.
Mdm2 MdmX PPI: inhibitors of human Mdm2-MdmX association, primary screen, cell-based, luminescence, split luciferase, SaOS-2, uHTS. SaOS-2 split-luciferase Mdm2/MdmX complementation. inhibition, % at 8 µM. hit rate 3% among 330,000;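 active means inhibition of at least 50% at 8 µM in the primary screen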
Target sequence (O15151 whole entry, looked up): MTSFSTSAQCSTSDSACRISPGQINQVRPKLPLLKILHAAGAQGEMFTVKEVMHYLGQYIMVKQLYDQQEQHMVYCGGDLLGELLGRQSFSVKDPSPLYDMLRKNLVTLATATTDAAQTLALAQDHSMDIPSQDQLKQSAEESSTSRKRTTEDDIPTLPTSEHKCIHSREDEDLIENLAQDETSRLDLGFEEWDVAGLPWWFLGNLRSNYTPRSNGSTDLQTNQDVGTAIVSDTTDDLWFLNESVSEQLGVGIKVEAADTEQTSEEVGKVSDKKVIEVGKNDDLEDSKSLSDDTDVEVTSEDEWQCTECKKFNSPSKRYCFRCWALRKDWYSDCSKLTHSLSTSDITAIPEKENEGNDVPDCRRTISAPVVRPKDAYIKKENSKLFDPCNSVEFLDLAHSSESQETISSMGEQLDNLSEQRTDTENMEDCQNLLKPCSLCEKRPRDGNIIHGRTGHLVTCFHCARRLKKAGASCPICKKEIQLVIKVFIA
Target sequence (Q00987 whole entry, looked up): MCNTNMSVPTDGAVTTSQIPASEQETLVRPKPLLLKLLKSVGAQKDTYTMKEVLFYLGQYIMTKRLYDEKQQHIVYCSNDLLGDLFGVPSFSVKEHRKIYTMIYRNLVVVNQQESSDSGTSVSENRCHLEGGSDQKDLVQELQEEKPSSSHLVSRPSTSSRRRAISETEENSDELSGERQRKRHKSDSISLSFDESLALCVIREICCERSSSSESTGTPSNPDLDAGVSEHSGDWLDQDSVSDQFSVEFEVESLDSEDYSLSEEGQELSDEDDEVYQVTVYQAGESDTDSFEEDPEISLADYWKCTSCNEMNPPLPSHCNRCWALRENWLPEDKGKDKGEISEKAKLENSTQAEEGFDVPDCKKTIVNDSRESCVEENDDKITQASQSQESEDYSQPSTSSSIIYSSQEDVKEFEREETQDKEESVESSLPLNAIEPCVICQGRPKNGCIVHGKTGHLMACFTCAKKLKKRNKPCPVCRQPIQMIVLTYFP
CSC inhib: cancer stem cell viability inhibitors, primary screen, luminescence; cancer stem cell-like cells viability; inhibition, % at 7.5 µM; hit rate 1.1% among 300,000; AID 2717, 2010; in the data active means inhibition above about 75%; tested in HMLE shEcad cells
Gli-Sufu antag: Gli-Sufu pathway antagonists, primary screen, luciferase luminescence, Sufu-KO-LIGHT cells, uHTS; hit rate 0.74% among 340,000; inhibition, % at 5 µM; AID 588413, 2011; Sufu-KO-LIGHT fibroblasts, Gli luciferase reporter luminescence;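 active means inhibition above about 55%, limit read from the data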;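 further: 0% = DMSO-treated cells and 100% = wells with medium but no cells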
PAX8 inh HTS: inhibitors of PAX8-driven TPO luciferase reporter, primary screen, RMG-I cells, single concentration. SteadyGlo, 24 h. inhibition, % at 12.6 µM. hit rate 1.2% among 360,000. AID 652154, 2013;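 active means mean replicate inhibition at least 60% with every replicate also reaching 60%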;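 further: luciferase light reporting Pax8 driven TPO promoter activity; plate controls were median of neutral control wells for no effect and mitoxantrone controls for full effect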
Beta cell apopt: inhibitors of cytokine-induced beta cell apoptosis, primary screen, luminescence; INS-1E cytokine-induced death, ATP luminescence, 48 h; percent of positive-control rescue, neutral wells zero; protection from apoptosis, % (no concentration beside the values); hit rate 0.8% among 300,000;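 active means Every replicate reaches about 75%, or at least half do and their mean reaches it too, limit read from the data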;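 further: 0% = cytokine-treated negative control wells and 100% = positive control rescue; higher means more ATP so stronger rescue from cytokine killing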
Shn3 3UTR inh: reduction of Shn3 3'UTR firefly luciferase signal, primary screen, Schnurri-3 inhibitor project, cell-based, Clone20 osteoblasts, set 2 | hit rate 0.52% among 360,000 | inhibition, % at 12.5 µM | Clone20 osteoblast Shn3 3'UTR firefly luciferase, 24 h | AID 588674, 2011;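 active means mean inhibition of at least 75% with every replicate also reaching 75%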;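 further: 0% = median of neutral control wells and 100% = pilot-screen positive control compound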
Mdm2-MdmX conf: Mdm2-MdmX complex disruptors, retested hits, confirmation, luminescence, single concentration | shares compounds with Mdm2 MdmX PPI | Mdm2-MdmX binding, luminescent assay | inhibition, % at 8 µM | hit rate 55% among 10,000; in the data active means inhibition above about 40%
Full FLuc ctr: full-length luciferase signal inhibition, confirmation, counter-screen for Mdm2/MdmX interaction inhibitor project, cell-based, single concentration, SaOS-2; shares compounds with Mdm2 MdmX PPI; SaOS-2 full-length luciferase counterscreen, luminescence; inhibition, % at 8 µM; hit rate 77% among 6,200; AID 504607, 2011;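 active means mean inhibition at 8 µM reaching about 37%, which flags the compound as non-specific, limit read from the data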;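 further: p53-null SaOS-2 cells with luciferase driven by a doxycycline-inducible promoter; compound on cells about two nights before reading with doxycycline added after day one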
* hit, by the source's call.

What do the screens show for `Cc1ccc(C(=O)NC2CCc3ccccc3C2=O)cc1` (stereo unspecified)?
Mdm2 MdmX PPI: -61; CSC inhib: -11; Gli-Sufu antag: -84; PAX8 inh HTS: -110; Beta cell apopt: 0; Shn3 3UTR inh: -55

How did S=C(NCc1cccs1)Nc1cc(Cl)cc(Cl)c1 do in these assays?
Mdm2 MdmX PPI: 61*; CSC inhib: 61; Gli-Sufu antag: 3; PAX8 inh HTS: -5; Beta cell apopt: 9; Shn3 3UTR inh: 22; Mdm2-MdmX conf: 19

How did Cc1ccc(Cn2c(=N)n(CC(O)COc3ccccc3)c3ccccc32)cc1 (stereo unspecified) do in these assays?
Mdm2 MdmX PPI: 69*; CSC inhib: 8; Gli-Sufu antag: 16; Beta cell apopt: 66; Shn3 3UTR inh: 85; Mdm2-MdmX conf: 76*; Full FLuc ctr: 62*

Results for COc1nc(-c2ccccc2)cc(-c2ccc3c(c2)OCO3)c1C#N ?
Mdm2 MdmX PPI: 57*; CSC inhib: 38; Gli-Sufu antag: 43; PAX8 inh HTS: 10; Beta cell apopt: 9; Shn3 3UTR inh: 5; Mdm2-MdmX conf: 58*; Full FLuc ctr: 58*

Results for CCOc1ccc(NC(=O)Nc2cccc(C(=O)O)c2)cc1 ?
Mdm2 MdmX PPI: 70*; CSC inhib: 47; Gli-Sufu antag: -32; PAX8 inh HTS: 99*; Beta cell apopt: 0; Shn3 3UTR inh: 79; Mdm2-MdmX conf: 70*; Full FLuc ctr: 21

What do the screens show for `CCCN1CCN(CCCNC(=S)Nc2ccc3nc(N4CCN(CC)CC4)cc(C)c3c2)CC1`?
Mdm2 MdmX PPI: 29; CSC inhib: 44; Gli-Sufu antag: 12; PAX8 inh HTS: -9; Beta cell apopt: -4

How did CN(C)CCN(C(=O)c1ccc2ccccc2c1)c1nc2cc3c(cc2s1)OCCO3 do in these assays?
Mdm2 MdmX PPI: 3; CSC inhib: -4; Gli-Sufu antag: 16; PAX8 inh HTS: -64; Beta cell apopt: -18; Shn3 3UTR inh: -44

Results for CN(C)c1ccc(/C=C/C(O)=C2/C(=O)N(C)C3(C)CC2c2ccccc2O3)cc1 (stereo unspecified) ?
CSC inhib: 6; Beta cell apopt: 6

Results for O=C(Nc1cccc(F)c1)N1CC(=O)N2[C@H](CO)[C@@H](c3ccc(-c4ccc(F)cc4)cc3)[C@H]2C1 ?
PAX8 inh HTS: 34

What do the screens show for `O=C1c2ccccc2S(=O)(=O)N1Cc1nc2ccccc2s1`?
Mdm2 MdmX PPI: 90*; CSC inhib: -2; Gli-Sufu antag: -8; Beta cell apopt: -3; Shn3 3UTR inh: 39; Mdm2-MdmX conf: 87*; Full FLuc ctr: 33

How did CN(C)C(=O)c1ccc(-c2ccc(C3[C@H]4CNC[C@@H]3N4Cc3ccccn3)cc2)cc1 (stereo partly specified) do in these assays?
PAX8 inh HTS: -14

What do the screens show for `O=C(Oc1ccc2c(c1)OCO2)c1cc2c(s1)CCC2`?
Mdm2 MdmX PPI: 97*; CSC inhib: -2; Gli-Sufu antag: -2; PAX8 inh HTS: 58; Beta cell apopt: 9; Shn3 3UTR inh: -41; Mdm2-MdmX conf: 78*; Full FLuc ctr: 21

Results for CCOC(=O)CS(=O)(=O)c1ccccc1 ?
Mdm2 MdmX PPI: 9; CSC inhib: -6; Gli-Sufu antag: 5; PAX8 inh HTS: 3; Shn3 3UTR inh: -9

Results for CC(=O)N1N=C(c2ccc(Cl)cc2)CC1c1ccc([N+](=O)[O-])cc1 (stereo unspecified) ?
Mdm2 MdmX PPI: 9; CSC inhib: -15; Gli-Sufu antag: 11; PAX8 inh HTS: 9; Beta cell apopt: 0; Shn3 3UTR inh: -2

How did Cc1cccc(NC(=O)c2nc[nH]c2C(=O)Nc2cccc(C)c2)c1 do in these assays?
Mdm2 MdmX PPI: 40; CSC inhib: 4; Gli-Sufu antag: 5; PAX8 inh HTS: -21; Beta cell apopt: 5; Shn3 3UTR inh: 4

Results for C[C@H]1CN([C@@H](C)CO)C(=O)c2c(c3ccccc3n2C)-c2ccccc2CO[C@@H]1CN(C)C(=O)C1CC1 ?
PAX8 inh HTS: 17

Results for COc1ccc(C=C(c2nc3ccccc3s2)c2nc3ccccc3s2)cc1O ?
Mdm2 MdmX PPI: 58*; CSC inhib: 4; Gli-Sufu antag: 9; Beta cell apopt: 5; Shn3 3UTR inh: -30; Mdm2-MdmX conf: 45*; Full FLuc ctr: 63*

Results for COc1cc(/C=C/c2ccc3cccc(O)c3n2)cc(Br)c1OC ?
Mdm2 MdmX PPI: 93*; CSC inhib: 52; Gli-Sufu antag: -23; PAX8 inh HTS: -12; Beta cell apopt: 44; Shn3 3UTR inh: 0; Mdm2-MdmX conf: 11

What do the screens show for `CC(CCc1ccc(O)cc1)NC(c1ccccc1)c1ccc(Cl)cc1` (stereo unspecified)?
Mdm2 MdmX PPI: -1; CSC inhib: 48; Gli-Sufu antag: 15; PAX8 inh HTS: 3; Beta cell apopt: 1; Shn3 3UTR inh: 20

Results for CCn1nc(NC(=O)Cc2ccc(OC)cc2)c2cc3cc(C)ccc3nc21 ?
Mdm2 MdmX PPI: 62*; CSC inhib: -7; Gli-Sufu antag: -2; PAX8 inh HTS: -10; Beta cell apopt: 8; Shn3 3UTR inh: -5; Mdm2-MdmX conf: 5

How did CCCSc1nc2c(cnn2-c2ccc(C)cc2)c(=O)[nH]1 do in these assays?
Mdm2 MdmX PPI: 50*; CSC inhib: 35; Gli-Sufu antag: 4; PAX8 inh HTS: -6; Beta cell apopt: 1; Shn3 3UTR inh: 1; Mdm2-MdmX conf: 12

How did CCCn1nc(C(=O)Nc2nc(-c3ccccn3)cs2)c2ccccc2c1=O do in these assays?
Mdm2 MdmX PPI: 62*; Gli-Sufu antag: 4; PAX8 inh HTS: 74*; Beta cell apopt: 66; Shn3 3UTR inh: 60; Mdm2-MdmX conf: 50*; Full FLuc ctr: 53*

What do the screens show for `Cc1cc(C)cc(N2C(=O)CS(=O)(=O)C2c2cccc([N+](=O)[O-])c2)c1` (stereo unspecified)?
PAX8 inh HTS: -2

Results for O=C(CC(C(=O)c1ccccc1)c1ccccc1)c1ccccc1 (stereo unspecified) ?
Gli-Sufu antag: 2; Shn3 3UTR inh: 9
